Assay results: PubChem BioAssay (NCI)
“And” between values parts separate entries of the source, which are not always exact repeats. Identical values can stand only once. This is part of a sample that, as a whole, favours compounds with a hit. Of some 83,000 tested, about 20% had one in any assay.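 Method: cells in 96-well plates; compound added at one concentration; 48 h incubation; percent growth measured; values under 10 scored active.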 The source made the active and inactive calls.

These molecules were tested on KM12 colon (assay: NCI-60 one-dose screen, 48 h (100 = growth as untreated, 0 = no growth, -100 = all killed)). Conditions: 10 µM unless noted.
Procedure: Growth inhibition of the KM12 human tumor cell line is measured as a screen for anti-cancer activity. Cells are grown in 96 well plates and exposed to the test compound for 48 hours. Compounds are tested at a single concentration, which is 10^-5 M for most compounds. The reported endpoint is percent growth (GI% or GIPRCNT), where numbers from 0 - 100% represent growth inhibition, and numbers from -100% - 0 represent cell death. For example, a value of 40 represents 60% growth inhibition. A value of 0 means no net growth occurred over the course of the experiment. A value of -40 indicates 40% of cells at the beginning of the experiment died by the end of the experiment. A value of -100 means all cells are dead at the end of the experiment.
NCI-60 Human Tumor Cell Lines Screen was performed using the standard one-dose NCI protocol, which is described in more detail at https://dtp.cancer.gov/discovery_development/nci-60/default.htm.
Compounds with GIPRCNT values below 10 were considered active. Activity score was based on GIPRCNT using the following formula: […]
Score is 0 for GIPRCNT values of 100 or above, 50 for GIPRCNT values of 0, and 100 for GIPRCNT values of -100.

| Compound | growth |
| --- | --- |
| O=Cc1cncc(-c2ccc3ncnc(N4CCc5cc(F)c(Cl)cc54)c3c2)c1 | 81.8% (inactive) |
| COc1ccccc1Nc1nnc(-c2c[nH]c3ccccc23)o1 | 2.26% (active) |
| COc1ccc2oc(=O)c(-c3csc(N/N=C(\C)c4cc(OC)c(OC)c(OC)c4)n3)cc2c1 | 87.6% (inactive) |
| COc1ccc2[nH]c(=O)cc(-n3ncc(C(=O)/C=C/c4cc(OC)c(OC)c(OC)c4)c3C)c2c1 | -37.2% (active) |
| O=C1NC(=NC23CC4CC(CC(C4)C2)C3)N/C1=C\c1ccc2ncccc2c1 | 24.3% (inactive) |
| O=C(NNC(=O)c1ccc(OCc2nc3ccc(Cl)cc3[nH]2)cc1)Nc1ccc(Cl)c(Cl)c1 | 33.8% (inactive) |
| OC1CCC(Cn2c(C(F)(F)F)cc3c(Cl)ncnc32)CC1 (stereo not given) | 86.5% (inactive) |
| COc1c(B(O)O)cc(F)cc1-c1nc2ccc3[nH]ncc3c2c2c1COCC2 | 70.2% (inactive) |
| Nc1nn2c(-c3cc4ccccc4oc3=O)ccnc2c1N=Nc1ccccc1 | 92% (inactive) |
| COc1cc(/C=N/NC(=O)c2ccc(OCc3nc4ccc(C)cc4[nH]3)cc2)cc(OC)c1OC | 57% (inactive) |
| COC(=O)c1cc(C(C)=O)n2c3ccccc3c3ccccc3c12 | 86% (inactive) |
| Nc1cc(-c2c[nH]c3ccc(F)cc23)nc2cc(-c3c[nH]c4ccccc34)nn12 | -54.1% (active) |
| FC(F)(F)c1cc2c(Cl)ncnc2n1CCC1CCOCC1 | 64.3% (inactive) |
| CC[C@@]12CC(C(=O)OC)=C3Nc4cc5c(cc4[C@@]34CCN(C[C@H]3O[C@H]31)[C@@H]24)[C@@H]1[C@H](O5)[C@@H](O)[C@@]2(CC)CC(C(=O)OC)=C3Nc4cc(O)ccc4[C@@]34CCN1[C@@H]24 | -46.6% (active) |
| O=C1c2cccc3c(N4CCN(Cc5ccccc5)CC4)ccc(c23)C(=O)N1c1cccc(-c2nn(-c3ccccc3)cc2-c2nc3ccccc3s2)c1 | 108% (inactive) |
| COc1ccc2[nH]c(O)c(N=Nc3nc(-c4ccc(C#N)cc4)cs3)c2c1 | 78.4% (inactive) |
| COc1cc(CNC(=O)C[C@H](C)CCC=C(C)C)ccc1OCc1cn(-c2ccccc2Cl)nn1 | 63% (inactive) |
| COc1cc(C=O)ccc1Oc1nc(Nc2ccc(F)cc2)nc(N(C)C)n1 | 99.3% (inactive) and 68.5% (inactive) |
| CS(=O)(=O)Nc1cncc(-c2ccc3ncnc(NCc4ccccc4)c3c2)c1 | 65.5% (inactive) |
| CCCCCCCCCc1ccc(C(=O)Nc2cc(C)ccc2C(=O)OC)cc1 | 105% (inactive) |

| Compound | growth |
| --- | --- |
| O=C(Cn1c(/C=C/c2ccc([N+](=O)[O-])cc2)nc2ccccc2c1=O)Nc1ccccc1 | 77.3% (inactive) |
| O=C1CC(c2ccc(I)cc2)OC2C=Cc3ccccc3C12 (stereo not given) | 92.9% (inactive) |
| CS(=O)(=O)Nc1cccc(-n2c(COc3ccc(OC(F)(F)F)cc3)nc3ccccc32)c1 | 91.9% (inactive) and 101% (inactive) |
| Cn1cc(-c2cc(N)n3nc(-c4c[nH]c5ccccc45)cc3n2)c2cc(F)ccc21 | -33.9% (active) |
| Cc1cccc(/C=C/c2ccc(NC(=S)NCCCCN(C)C)cc2)c1 | -48.6% (active) |
| O=C1Nc2cc(-c3ccc(NS(=O)(=O)c4ccc(F)c(Cl)c4)cc3)ccc2/C1=C/c1ccc[nH]1 | 13.6% (inactive) |
| CCc1ccccc1-c1nc(CN[C@@H]2C[C@@H]3C[C@H]([C@H]2C)C3(C)C)c(C)o1 | -87.4% (active) |
| COc1ccc(C(=O)c2c(N)c(C#N)cn2-c2ccc([N+](=O)[O-])cc2)cc1 | 105% (inactive) |
| Cc1nn(-c2ccccc2)c2nc(C)n(C(=O)N/N=C/c3ccccc3)c(=O)c12 | 99.4% (inactive) |
| CC(=O)c1c2c(c3ccc4c5ccccc5ccc4n13)C(=O)c1ccccc1C2=O | 85.8% (inactive) |
| c1n[nH]cc1-c1nc2ccc3cn[nH]c3c2c2c1CCCC2 | 96.4% (inactive) |
| COC(=O)c1cc(C(=O)C(Br)Br)n2c1ccc1c3ccccc3ccc12 | 39.7% (inactive) |
| Cc1cc(=O)oc2cc(OCC(O)CNN3C(=O)c4cccc5c(N6CCN(C)CC6)ccc(c45)C3=O)ccc12 (stereo not given) | 90.8% (inactive) |
| CN1CCN(C(=O)Oc2cc3c(c4ccccc24)[C@H](CCl)CN3C(=O)c2cc3cc(OCCCN4CCC4)ccc3[nH]2)[C@H]2CSSC[C@H]21 | 2.01% (active) |
| CN(C(=O)CN1C(=O)/C(=C/c2ccco2)SC1=S)C1CCS(=O)(=O)C1 (stereo not given) | 107% (inactive) |
| CCCSc1nnc(-c2c(C)nc3sccn23)o1 | 96.2% (inactive) |
| O=C(Nc1nc2ccc([N+](=O)[O-])cc2s1)Nc1ccccc1F | 13.6% (inactive) |
| CCCCCCCCc1ccc(C(=O)Nc2ccc(C)cc2C(=O)O)cc1 | 50.3% (inactive) |
| COc1ccc(NC(=O)N/N=C/c2c[nH]c3ccccc23)cc1 | 24.7% (inactive) |
| C#CCN(C)CCCOc1ccc(N(CC)C(=O)c2cc(C(C)C)c(O)cc2O)cc1Cl | -9.83% (active) |
